# From PubChem BioAssay AID1259415 (National Center for Advancing Translational Sciences (NCATS), 2018)
# Screen size: about 410,000 compounds; about 18,000 (4.4%) were called active. Inconclusive results (about 7%) are left out. No stated cut-off is given here; in the data, active means activity change below about -60%; inconclusive means no clear call, values can overlap the other calls; inactive means above about -39%. This excerpt belongs to a sample that is enriched for actives.
# Experiment: qHTS Assay for inhibitors of the human cytomegalovirus (HCMV)
# Details: HFF cells, HCMV-luciferase reporter, 72 h; at 57.5 µM; active compounds read low
# How it was run: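 After 16 h attachment at 37C, HFF cells received test compound and HCMV-luciferase (1 PFU/cell); reporter luminescence read 72 h later, data normalized against buffer-only and known inhibitor Salinomycin.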
# On the % scale 0 is the no-effect control and ±100 the full control effect.
row,Structure (SMILES),"activity change, negative = inhibition"
1,COc1ccc(N(CC(=O)Nc2ccc(F)c(F)c2)S(=O)(=O)c2c(C)[nH]c(=O)[nH]c2=O)cc1,0% (inactive)
2,COc1ccc(CNC(=O)COc2cccnc2[N+](=O)[O-])cc1,1.06% (inactive)
3,COc1ccc(SCc2cc(=O)c3ccc(C)c(C)c3[nH]2)cc1,-8.87% (inactive)
4,COc1ccc(CC(=O)Nc2nc(-c3ccc(F)c(F)c3)cs2)cc1OC,-78.6% (active)
5,Cn1c(=O)n(C)c2cc(C(=O)Nc3ccc4c(c3)OCO4)ccc21,-96.3% (active)
6,OC(c1ccccc1)c1nc(-c2cnc3ccccc3c2)cs1 (stereo unspecified),184% (inactive)
7,CC(C)c1ccc(NC(=O)C2CCN(c3nc(-c4ccc(C(C)C)cc4)no3)CC2)cc1,-71.9% (active)
8,Oc1cccc(/C=N/Nc2ccc(Cl)nn2)c1O,-95.1% (active)
9,CCOc1ccc(CNC(=O)c2ccc3nc(CC)c(CC)nc3c2)cc1OC,-2.8% (inactive)
10,C=CCNCCCCOc1ccccc1,16.3% (inactive)
11,CC1CCN(c2ccc3c(c2)S(=O)(=O)c2cc(C(=O)O)ccc2C3=O)CC1,22.6% (inactive)
12,Cc1ccc(-c2nn(CCC(=O)Nc3ccc(OC(F)(F)F)cc3)c(=O)c3ccccc23)cc1,0.866% (inactive)
13,COc1ccc2c(C)c(CCC(=O)NCc3ccc(OC)c(OC)c3)c(=O)oc2c1,-7.55% (inactive)
14,Cc1ccc(CNC(=O)CCNS(=O)(=O)c2ccc3c(c2)oc(=O)n3C)cc1,-1.91% (inactive)
15,O=C1CCC([N+](=O)[O-])C(c2ccccc2Br)N1 (stereo unspecified),-6.17% (inactive)
16,COc1ccc(S(=O)(=O)NCc2cccn2Cc2cccc(C)c2)cc1,-4.02% (inactive)
17,Cc1cc(NC(=O)c2cccc(Cl)c2)ccc1-c1cc2ccccc2oc1=O,28.2% (inactive)
18,CC(OC(=O)CN1C(=O)C2CCCCC2C1=O)C(=O)Nc1ncc(Cl)cc1Cl (stereo unspecified),22.5% (inactive)
19,COc1ccc(CNc2ncnc3ccccc23)cc1,-91.4% (active)
20,Cc1ccc(SCC(=O)Nc2ccc3oc(-c4ccccc4C)nc3c2)cc1,73.5% (inactive)
21,COC(=O)c1ccc(NC(=O)c2cccc3c2C(=O)N(C2CCCCC2)C3)cc1,12.9% (inactive)
22,Cc1cccc(N2CCN(C(=O)c3cccc(S(=O)(=O)N4CCc5ccccc5C4)c3)CC2C)c1 (stereo unspecified),-62.2% (active)

row,Structure (SMILES),"activity change, negative = inhibition"
1,O=C(Cn1nc(C(F)(F)F)c2c1CCCC2)Nc1ccc(Cl)cc1,-105% (active)
2,Cc1ccc(Cl)cc1NC(=O)Cc1ccc(-n2c(C)nc3cccnc32)cc1,0% (inactive)
3,COC(=O)CN1C(=S)N(c2ccccc2)C(=O)C1CC(=O)Nc1ccc(Cl)cc1 (stereo unspecified),-4.58% (inactive)
4,CCC1CN(S(=O)(=O)c2cc(-c3cc(C)no3)ccc2C)c2cc(C)ccc2O1 (stereo unspecified),-36.6% (inactive)
5,COc1ccc(-c2nc3nc(C)cc(C)n3c2Nc2c(C)cccc2C)cc1,-8% (inactive)
6,c1coc(CNc2ncnc3ccccc23)c1,-64.6% (active)
7,CCN(CCCNC(=O)CSc1cc(=O)n(C)c2cc(Cl)ccc12)c1cccc(C)c1,1.12% (inactive)
8,Cc1cccc(NC(=O)N2CCC(CN3CCc4ccccc4C3)CC2)c1C,7.59% (inactive)
9,CC(=O)c1ccc(NC(=O)c2sc3nc4n(c(=O)c3c2C)CCCCC4)cc1,23.1% (inactive)
10,Cc1nn(-c2ccccc2)c2c1C(c1cccc([N+](=O)[O-])c1)N(c1ccccc1)C(=O)N2 (stereo unspecified),-9.36% (inactive)
11,Cc1cc(C)c(C)c(S(=O)(=O)Nc2cccnc2)c1C,-18.7% (inactive)
12,Cc1cc(C)cc(NS(=O)(=O)c2ccc(Oc3ncc(C(F)(F)F)cc3Cl)cc2)c1,-17.1% (inactive)
13,CCn1cc(C(=O)NCCc2ccccc2)c(=O)c2cc(S(=O)(=O)N3CCCCCC3)ccc21,-9.08% (inactive)
14,O=C(COC(=O)Cc1c[nH]c2ccccc12)NCCc1ccccc1,10.5% (inactive)
15,CC(=O)c1ccc(NC(c2ccc(F)cc2)c2nnc(-c3ccccc3)o2)cc1 (stereo unspecified),16.8% (inactive)
16,Cc1ccccc1OCCC(=O)Nc1c(C)n(C)n(-c2ccccc2)c1=O,-31.3% (inactive)
17,CC(=CCOc1ccc2ccc(=O)oc2c1)C1=CC(=O)C(C)(C)O1,-76.5% (active)
18,COc1cc2c(cc1OC)C(C(=O)NCc1ccco1)C1c3ccccc3CCN1C2=O (stereo unspecified),3.83% (inactive)
19,O=C(CC1Oc2ccc(Cl)cc2NC1=O)NCc1ccccc1 (stereo unspecified),-7.24% (inactive)
20,Cc1ccc(-c2nn3c(=O)cc(CN4CCN(C(=O)Nc5cccc(C(F)(F)F)c5)CC4)nc3s2)cc1,10.5% (inactive)
21,CC1CCCN(C(=O)Cn2c(=O)oc3ccccc32)C1 (stereo unspecified),12.6% (inactive)
22,O=C(c1cccc(F)c1)N1CCN(c2ccc([N+](=O)[O-])c(N3CCCCC3)c2)CC1,-60.2% (active)

row,Structure (SMILES),"activity change, negative = inhibition"
1,COc1cccc(-c2n[nH]c3c2C(c2cccc(O)c2)N(C)C3=O)c1 (stereo unspecified),179% (inactive)
2,Cc1cc(C)cc(NC(=O)c2cnc3sc(N4CCCC4)nn3c2=O)c1,-28.7% (inactive)
3,CCOc1ccccc1CNCc1c(C(=O)O)c(C)n(Cc2ccc(C)cc2)c1C,2.89% (inactive)
4,COc1ccccc1-c1noc(CSc2nnc(-c3ccccc3)n2-c2ccc(C)c(C)c2)n1,4.88% (inactive)
5,COc1ccc(-c2n[nH]c3c2CN(C(=O)c2ccc(F)cc2)CC3)cc1,0% (inactive)
6,COc1cc(C=C(OC(C)=O)c2ccc3c(c2)OCO3)cc(OC)c1OC,62.8% (inactive)
7,CCc1cccc(NC(=O)CN(c2ccc(C)c(C)c2)S(=O)(=O)c2ccsc2C(=O)OC)c1,7.64% (inactive)
8,CCc1ccccc1NC(=O)/C(=C/c1ccccc1)c1ccccc1,-13.4% (inactive)
9,O=C(O)c1cc2c(cc1NC(=O)c1c(F)cccc1Cl)OCCCO2,-29.4% (inactive)
10,COC(=O)c1ccc(C)c(NC(=O)Cn2c(C)csc2=O)c1,0.424% (inactive)
11,O=C(Cn1c(=O)n(Cc2ccccc2)c(=O)c2sc3ccccc3c21)Nc1ccccc1F,20.5% (inactive)
12,Cc1[nH]c2ccccc2c1[N+](=O)[O-],6.63% (inactive)
13,COc1cc(NC(=O)CN2CCN(S(=O)(=O)c3ccc(Br)cc3)CC2)cc(OC)c1,10.7% (inactive)
14,CCCOc1ccc(Cc2c(Cl)nc(SC)nc2NC)cc1,-93.9% (active)
15,Cc1c(NC(=S)NC(=O)CCc2ccccc2)c(=O)n(-c2ccccc2)n1C,-11.5% (inactive)
16,CCOc1ccccc1CNC(=O)Nc1cn(CC(C)C)c(=O)c2ccccc12,-2.27% (inactive)
17,Cc1ccc(CCC(=O)Nc2ncc(Cc3cc(Cl)ccc3Cl)s2)o1,-89.7% (active)
18,COC(=O)c1cc(S(=O)(=O)N2CCN(c3cc(C)ccc3C)CC2)c[nH]1,9.83% (inactive)
19,CCOc1ccc2nc(N3CCC(C(=O)Nc4cc(C)ccc4C)CC3)sc2c1,20% (inactive)
20,CN(C)CCCN(C(=O)c1ccc(S(=O)(=O)N2CCCc3ccccc32)cc1)c1nc2ccc(F)cc2s1,-113% (active)
21,CC(C)c1nccn1S(=O)(=O)c1cc([N+](=O)[O-])ccc1Cl,-7.9% (inactive)
22,Cc1cc(C)c2oc(C(=O)Nc3ccc(S(=O)(=O)N(C)c4ccccc4)cc3)cc(=O)c2c1,-2.92% (inactive)

row,Structure (SMILES),"activity change, negative = inhibition"
1,CCCn1c2ccccc2c2cnn(CC(=O)NCCCOC(C)C)c(=O)c21,-18.7% (inactive)
2,COc1ccc2ncc3c(-c4ccc(C)c(C)c4)nn(CC(=O)NC4CCCC4)c3c2c1,14.2% (inactive)
3,Cc1ccc(S(=O)(=O)CC(=O)Nc2c(C)n(C)n(-c3ccccc3)c2=O)cc1,10.8% (inactive)
4,Cc1ccc(/C=N/NC(=S)NC2CCCCC2)o1,-8.71% (inactive)
5,Cc1cccc(NC(=S)NCc2ccc3[nH]c4c(c3c2)CCCC4)c1,-72.9% (active)
6,Cc1ccc2[nH]c3c(=O)n(CC(=O)NC(C)C)ncc3c2c1,5.38% (inactive)
7,CN(Cc1ccccc1)C(=O)c1cn(C)c2ccc(S(=O)(=O)N(C)C3CCCCC3)cc2c1=O,13.4% (inactive)
8,COc1ccc(C(=O)Oc2ccc(-c3nnco3)cc2)cc1S(=O)(=O)N1CCOCC1,-83.8% (active)
9,COc1ccc(NC(=O)c2cc(=O)[nH]c3ccccc23)cc1S(=O)(=O)N1CCOCC1,9.13% (inactive)
10,Cc1ccc(C(=O)Nc2cc3c(cc2N2CCCC2)n(C)c(=O)c(=O)n3C)cc1,0.153% (inactive)
11,COc1ccc(-c2cc(C(F)(F)F)n3nc(-c4ccccc4)cc3n2)cc1OC,-15.9% (inactive)
12,CCCCN(CC)CCCNC(=O)c1nn(C)c2c1CSc1ccccc1-2,-32.8% (inactive)
13,CC1CCN(C(=O)COC(=O)c2cc(=O)[nH]c3ccccc23)CC1,10.6% (inactive)
14,COc1ccccc1NC(=O)c1cc(Cl)nnc1Cl,-22.5% (inactive)
15,COc1ccccc1NC(=O)C1=C(C)Nc2nc(SCC(=O)c3ccc(C)cc3)nn2C1c1ccccc1C (stereo unspecified),-1.97% (inactive)
16,CCOCCn1ccc2c(OCC(=O)NCc3ccc(C)cc3)cccc2c1=O,22.4% (inactive)
17,CCOCCCNC(=O)c1c(NC(=O)c2nc(SC)ncc2Cl)sc2c1CCCC2,47.5% (inactive)
18,O=C(CN1CCN(S(=O)(=O)c2ccc3ccccc3c2)CC1)NC(=O)NC1CCCCC1,-4.61% (inactive)
19,CC(C)CN(Cc1c(O)ccc2c(=O)c(-c3ccccc3)coc12)CC(C)C,-72.9% (active)
20,CCCCCCCCn1c2c(c(=N)c3c1CCC3)CCCC2,-99.4% (active)
